Test results reported in PubChem BioAssay (NCATS).
“And” between values parts separate entries of the source, which are not always exact repeats. Equal values may be shown once. Results filed as inconclusive are left out. The source made the active and inactive calls. Unless noted, the call rests on the fitted dose curve; in most records, active means well fitted curve in the direction sought with a large enough effect; inconclusive means small, poorly fitted or top-dose-only effect, or another doubt; inactive means no such curve, though single readings can be large; an effect the other way counts as inactive or inconclusive.

What was measured:
[1] = Cell Viability - LYMP2-020 (AID 986);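 further: plate controls were DMSO only for no effect and tetraoctylammonium bromide at 92 µM for full effect; nearly all actives have a fitted effect of over 55% in size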
Outline: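 Human lymphoblastoid LYMP2-020 cells (2500/well) preincubated 5 h at 37 C, then treated 24 h at 37 C. Viability measured as intracellular ATP by CellTiter-Glo luminescence after 30 min at room temperature; AC50 from Hill fits.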

[2] = Cell Viability - LYMP2-024 (AID 988);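 further: plate controls were DMSO only for no effect and 92 µM tetraoctylammonium bromide for full effect; nearly all actives have a fitted effect of over 60% in size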
Outline: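 Human lymphoblastoid LYMP2-024 cells (2500/well) rested 5 hr, then treated with compound for 24 hr at 37 C in complete medium. Viability was measured as intracellular ATP by CellTiter-Glo luminescence. AC50 values came from Hill-equation fits.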

[3] = Cell Viability - LYMP2-026 (AID 989); further: on the % scale 0 is the no-effect control and ±100 the full control effect; nearly all actives have a fitted effect of over 50% in size
Outline: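 Human lymphoblastoid LYMP2-026 cells, 2500/well, exposed to compound 24 h at 37 C in complete medium. Viability as intracellular ATP by CellTiter-Glo luminescence; AC50 from Hill fits of qHTS concentration-response.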

[4] = Cell Viability - LYMP1-002 - Assay at 40 hr (AID 994);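 further: 0% = DMSO only and full inhibition = 92 µM tetraoctylammonium bromide; nearly all actives have a fitted effect of over 60% in size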
Outline: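 LYMP1-002 human lymphoblastoid cells (2500/well, complete medium) were treated with compounds for 40 hr at 37 C. Intracellular ATP was measured by CellTiter-Glo luminescence, and AC50 values came from Hill-equation fits of concentration-response data; tetraoctylammonium bromide was the positive control.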

[5] = qHTS Assay for Lipid Storage Modulators (AID 1519; calls by dose curve; on activity change, negative = inhibition: on the % scale 0 is the no-effect control and ±100 the full control effect); conditions: Drosophila S3 cells, BODIPY lipid droplet/cell ratio, laser cytometry, cells loaded with oleic acid
Outline: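 Cells seeded at 5,000 per well were treated with compounds over a concentration series and loaded with oleic acid (400 uM, as added). Lipid droplet fluorescence (488 nm excitation, 500-530 nm channel) was read by laser-scanning cytometry and normalized to 20 uM Triacsin C.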

[6] = qHTS Assay for Identification of Small Molecule Inducers of Hypoxia Response (AID 2120; active means well fitted curve in the direction sought with a large enough effect in the signal ratio, with a control signal flat, not every such curve was filed as active; the % refers to the signal ratio; further: 0% is about no effect)
Outline: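 HRE-bla ME-180 cells in Opti-MEM with 0.5% dialyzed FBS, pre-plated 4-5 h, then compound titration for 17 h at 37 degrees Celsius. CCF4 loaded 2.5 h at room temperature; 460/530 nm ratio gave %Activity and AC50 for induction.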

[7] = target: Alpha-galactosidase A (Homo sapiens) (UniProt P06280); assay: Counterscreen for Glucocerebrosidase Inhibitors: qHTS Assay for Human alpha-Galactosidase at pH 4.5 (AID 992); further: 0% is about no effect
Outline: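 Quantitative HTS: compounds tested from 0.7 nM up to 77 uM against 2 nM enzyme with 80 uM 4-MU alpha-D-galactopyranoside. The 20 min room-temperature reaction is stopped with 1M NaOH/1M glycine, pH 10.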

[8] = target: alpha-glucosidase (Oryza sativa, rice) (UniProt Q653V4); assay: Counterscreen for Glucocerebrosidase Inhibitors: qHTS Assay for Rice alpha-Glucosidase at pH 5.0 (AID 997);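 further: 0% = full activity with enzyme and -100% = basal without enzyme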
Outline: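 Rice alpha-glucosidase (4 nM final) with 400 uM 4-methylumbelliferyl-alpha-D-glucopyranoside in citrate buffer pH 5.0, 20 min at room temperature, stopped at pH 10; fluorescence 365/440 nm, compounds 0.7 nM–77 uM, AC50 from Hill fits.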

[9] = target: DNA repair nuclease/redox regulator APEX1 (Homo sapiens) (UniProt P27695); assay: qHTS Validation Assay for Inhibitors of the Human Apurinic/apyrimidinic Endonuclease 1 (APE1) (AID 1705;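 further: TAMRA fluorescence gain over two minutes as APE1 cuts a quenched THF abasic duplex; on the % scale 0 is the no-effect control and ±100 the full control effect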)
Outline: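 Activity read as rising fluorescence (598 nm emission, 525 nm excitation) from incision of a TAMRA/BHQ-2 duplex carrying a THF abasic site (50 nM). Compound and enzyme sat 15 min at RT before substrate start; signal change between first and third 60-s reads.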

[10] = qHTS for differential inhibitors of proliferation of Plasmodium falciparum line 7G8 (AID 1815);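 further: parasite growth measured after three days of incubation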; further: potency means the concentration at half of the fitted maximal effect;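 on activity change, negative = inhibition: plate controls were vehicle wells for no effect and reference inhibitor wells for full effect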
[11] = qHTS for differential inhibitors of proliferation of Plasmodium falciparum line W2 (AID 1883); conditions: Potency: Plasmodium falciparum W2 proliferation inhibition;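 further: parasites grown with compound for 72 h before lysis and staining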; further: potency means the concentration at half of the fitted maximal effect;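 on activity change, negative = inhibition: 0% = vehicle wells and -100% = control inhibitor wells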
[12] = qHTS for differential inhibitors of proliferation of Plasmodium falciparum line HB3 (AID 1886); conditions: Potency: Plasmodium falciparum HB3 proliferation inhibition;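 further: parasites grown with compound for 72 h before SYBR Green readout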; further: potency means the concentration at half of the fitted maximal effect;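 on activity change, negative = inhibition: plate controls were vehicle for no effect and reference inhibitor for full effect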
[13] = target: Ferritin light chain (Equus caballus) (UniProt P02791); assay: qHTS Validation Assay for Identification of Novel General Anesthetics (AID 2323); further: on the % scale 0 is the no-effect control and ±100 the full control effect
Outline: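 Competitive displacement of the profluorescent anesthetic 1-AMA (50% saturated, PBS) from 10 uM apoferritin, 10 min, room temperature. Activity is normalized 380/535 nm fluorescence; concentration-response fitted with a four-parameter Hill equation.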

[14] = target: Endonuclease 4 (Escherichia coli (strain K12)) (UniProt P0A6C1); assay: Counterscreen for APE1 Inhibitors: qHTS Validation Assay for Inhibitors of Endonuclease IV (AID 1708); further: on the % scale 0 is the no-effect control and ±100 the full control effect
Outline: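 E. coli EndoIV at 2 nM final, preincubated 15 min at room temperature with compound, then 50 nM TAMRA/BHQ-2 THF abasic-site duplex added. Buffer: 50 mM Tris-HCl pH 7.5, 50 mM NaCl, 2 mM MgCl2, 1 mM DTT, 0.01% Tween-20. Kinetic fluorescence increase, third minus first read.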

[15] = qHTS for differential inhibitors of proliferation of Plasmodium falciparum line GB4 (AID 1816); conditions: Potency: Plasmodium falciparum GB4 proliferation inhibition;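 further: parasite growth measured after 72 h incubation; 0% = vehicle DMSO and -100% = reference inhibitor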
[16] = qHTS for differential inhibitors of proliferation of Plasmodium falciparum line 3D7 (AID 1876);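 further: parasite growth measured after three days of culture; 0% = vehicle wells and -100% = reference inhibitor wells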
[17] = qHTS for differential inhibitors of proliferation of Plasmodium falciparum line D10 (AID 1877);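 further: parasites grown with compound for 72 h before DNA staining; plate controls were vehicle wells for no effect and reference inhibitor wells for full effect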
[18] = qHTS for differential inhibitors of proliferation of Plasmodium falciparum line Dd2 (AID 1882); conditions: Potency: Plasmodium falciparum Dd2 proliferation inhibition;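 further: plate controls were DMSO vehicle for no effect and 0.29 µM artemisinin for full effect; nearly all actives have a fitted effect of over 65% in size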
Outline: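 Dd2-infected erythrocytes (0.3% parasitemia, 2.5% hematocrit final) incubated with compound 72 h at 37 C, 5% CO2; lysed with saponin/Triton buffer containing SYBR Green I, incubated overnight in the dark, then read by fluorescence (485/535 nm). Normalized to 0.29 uM artemisinin and DMSO.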

[19] = measured here: cell count channel max response
[20] = measured here: lipid channel max response

DNA repair nuclease/redox regulator APEX1 (Homo sapiens), sequence (P27695 whole entry, looked up): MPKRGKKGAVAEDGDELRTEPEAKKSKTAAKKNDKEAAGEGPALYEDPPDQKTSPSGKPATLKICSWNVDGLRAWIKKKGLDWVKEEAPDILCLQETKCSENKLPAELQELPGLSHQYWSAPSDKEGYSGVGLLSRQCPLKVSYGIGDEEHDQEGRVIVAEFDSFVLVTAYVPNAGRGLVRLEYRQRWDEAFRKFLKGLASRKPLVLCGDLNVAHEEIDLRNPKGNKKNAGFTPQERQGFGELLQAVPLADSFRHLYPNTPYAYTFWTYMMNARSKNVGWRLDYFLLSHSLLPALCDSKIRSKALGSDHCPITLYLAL
Alpha-galactosidase A (Homo sapiens), sequence (P06280 whole entry, looked up): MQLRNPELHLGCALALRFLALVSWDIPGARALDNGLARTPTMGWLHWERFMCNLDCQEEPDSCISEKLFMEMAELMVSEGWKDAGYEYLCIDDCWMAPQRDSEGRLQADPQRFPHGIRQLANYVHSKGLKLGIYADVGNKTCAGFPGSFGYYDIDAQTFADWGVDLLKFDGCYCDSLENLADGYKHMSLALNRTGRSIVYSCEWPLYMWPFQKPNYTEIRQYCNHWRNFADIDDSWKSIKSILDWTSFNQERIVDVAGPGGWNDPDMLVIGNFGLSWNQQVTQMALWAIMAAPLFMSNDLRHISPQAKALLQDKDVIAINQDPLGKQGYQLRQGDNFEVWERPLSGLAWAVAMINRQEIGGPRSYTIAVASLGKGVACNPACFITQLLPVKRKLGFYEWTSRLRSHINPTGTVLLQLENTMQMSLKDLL

COc1c2occc2cc2ccc(=O)oc12
inactive: Potency [1] | Potency [2] | Potency [3] | Potency [4] | activity change, negative = inhibition ([5]; at 25.7 µM (top of the series)) 2.64%
-4.25%: max response [5, 19]
1.14%: max response [5, 20]

CS(=O)(=O)OCCCCOS(C)(=O)=O
inactive: Potency [1] | Potency [2] | Potency [3] | Potency [4] | activity change, negative = inhibition ([5]; at 57.5 µM (top of the series)) 1.02% | outcome [6]
11.4%: max response [5, 20]
2.98%: max response [5, 19]

Nc1cc(C(Cl)=C(Cl)Cl)c(S(N)(=O)=O)cc1S(N)(=O)=O
inactive: activity change, negative = inhibition ([5]; at 25.7 µM (top of the series)) -3.67% | activity change, negative = inhibition ([5]; at 57.5 µM (top of the series)) 2.69%
2.6% and 13.2%: max response [5, 20]
6.94% and 7.19%: max response [5, 19]

CCCCC(CC)COC(=O)C(C#N)=C(c1ccccc1)c1ccccc1 (stereo not given)
inactive: Potency [1] | Potency [2] | Potency [3] | Potency [4] | outcome [6]

COc1ccccc1N1CCN(CCN(C(=O)C2CCCCC2)c2ccccn2)CC1
inactive: outcome [7] | outcome [8] | Potency [9] | Potency [13]
active: Potency [10] 2240 nM | Potency [11] 7940 nM | Potency [12] 11200 nM

NS(=O)(=O)c1cc(C(=O)O)c(NCc2ccco2)cc1Cl
-4.2%: max response [5, 20]
-6.97%: max response [5, 19]
inactive: Potency [1] | Potency [2] | Potency [3] | Potency [4] | activity change, negative = inhibition ([5]; at 25.7 µM (top of the series)) 1.95% | outcome [6]

CNC[C@H](O)c1ccc(O)c(O)c1
inactive: outcome [7] | outcome [8] | Potency [9] | outcome [14] | Potency [13]
active: Potency [11] 14100 nM

COc1ccc2cc([C@H](C)C(=O)O)ccc2c1
5.84% and -5.9% and 56%: max response [5, 20]
1.06% and -6.98% and 54.6%: max response [5, 19]
inactive: outcome [7] | outcome [8] | activity change, negative = inhibition ([5]; at 25.7 µM (top of the series)) 4.21% and 0.227% | activity change, negative = inhibition ([5]; at 57.5 µM (top of the series)) 1.21% | Potency [9] | outcome [14] | Potency [10] | Potency [15] | Potency [16] | Potency [17] | Potency [18] | Potency [11] | Potency [12] | Potency [13]

Cc1c(OCC(F)(F)F)ccnc1CS(=O)c1nc2ccccc2[nH]1 (stereo not given)
-17.5% and 9.62%: max response [5, 20]
-16.9% and 6.05%: max response [5, 19]
inactive: outcome [7] | outcome [8] | activity change, negative = inhibition ([5]; at 25.7 µM (top of the series)) -2.59% | activity change, negative = inhibition ([5]; at 57.5 µM (top of the series)) 0.201% | Potency [9] | outcome [14] | Potency [18] | Potency [13]

Nc1ccc(S(N)(=O)=O)cc1
inactive: Potency [1] | Potency [2] | Potency [3] | Potency [4] | activity change, negative = inhibition ([5]; at 25.7 µM (top of the series)) 0.244% | activity change, negative = inhibition ([5]; at 57.5 µM (top of the series)) 10.7% | outcome [6]
-10.4% and 15.9%: max response [5, 19]
-9.48% and 32.6%: max response [5, 20]

O=C(O)c1cc(=O)c2c(OCC(O)COc3cccc4oc(C(=O)O)cc(=O)c34)cccc2o1
inactive: activity change, negative = inhibition ([5]; at 25.7 µM (top of the series)) -2.11% | activity change, negative = inhibition ([5]; at 57.5 µM (top of the series)) 11.5%
9.46% and 18.8%: max response [5, 19]
8.64% and 34.9%: max response [5, 20]

O=C(O)c1cccnc1Nc1cccc(C(F)(F)F)c1
-3.91% and 60.1%: max response [5, 20]
inactive: outcome [7] | outcome [8] | activity change, negative = inhibition ([5]; at 25.7 µM (top of the series)) 2.12% | activity change, negative = inhibition ([5]; at 57.5 µM (top of the series)) 2.96% | Potency [9] | outcome [14] | Potency [10] | Potency [15] | Potency [16] | Potency [17] | Potency [18] | Potency [11] | Potency [12] | Potency [13]
-6.57% and 55.9%: max response [5, 19]

CCC1=C(C)CN(C(=O)NCCc2ccc(S(=O)(=O)NC(=O)NC3CCC(C)CC3)cc2)C1=O (stereo not given)
-5.01%: max response [5, 19]
-5.89%: max response [5, 20]
inactive: activity change, negative = inhibition ([5]; at 25.7 µM (top of the series)) -0.769%

CN1CCC(=C2c3ccccc3CCc3sccc32)CC1
inactive: activity change, negative = inhibition ([5]; at 25.7 µM (top of the series)) -0.622% | activity change, negative = inhibition ([5]; at 57.5 µM (top of the series)) 3.6%
-11.1% and 14.8%: max response [5, 20]
-11.4% and -0.631%: max response [5, 19]

NCCCCNCCCN
7.14%: max response [5, 19]
inactive: outcome [7] | outcome [8] | activity change, negative = inhibition ([5]; at 57.5 µM (top of the series)) 0.755% | Potency [9] | outcome [14] | Potency [10] | Potency [15] | Potency [16] | Potency [17] | Potency [18] | Potency [11] | Potency [12] | Potency [13]
8.54%: max response [5, 20]
